Most compounds without a hit are left out; they make up all but 19% or so of the library.
ELG1 DNA repair: qHTS screen for small molecules that inhibit ELG1-dependent DNA repair in human embryonic kidney (HEK293T) cells expressing luciferase-tagged ELG1; Potency, µM (titrated, usually from 46.1 µM), hits mostly inhibitors; AID 504467, 2011; 2.3% of 330,000 active; HEK293T ELG1-luciferase reporter, luminescence, 16 h; DNA damage induced by 5-fluorouridine; also: nearly all actives have a fitted effect of over 55% in size
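Step one: seed 2,000 cells per well. Step two: pin-transfer compound or DMSO alongside 5-fluorouridine. Step three: incubate 16 hr, 37 °C, 5% CO2. Step four: add ONE-Glo, wait 30 min, read luminescence.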
IL-1B inflam inh: qHTS for Inhibitors of Inflammasome Signaling: IL-1-beta AlphaLISA Primary Screen. THP-1 LPS/ATP IL-1B secretion, AlphaLISA, 16 h; hits give low values. activity change, % at 57.5 µM. 4.7% of 360,000 active; in the data active = activity change below about -50%; inconclusive = mostly about -30% to -49%
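THP-1 cells pretreated 1 hr with compounds (up to 57.5 uM final), then stimulated with LPS (250 ng/mL final) plus ATP (1.25 mM final); secreted IL-1B measured by AlphaLISA after 16 hr, decreased signal indicating inhibition.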
HT1080NT lethal: qHTS for induction of synthetic lethality in tumor cells producing 2HG: qHTS for the HT-1080-NT fibrosarcoma cell line | HT-1080-NT fibrosarcoma viability, CellTiter-Glo ATP luminescence, 48 h | Potency, µM (doses to about 46.1 µM), usual class: cytotoxic | 1.6% of 360,000 active | AID 686970, 2013;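 also: NT is the 2HG producing partner of a matched IDH1 knockdown line; nearly all actives have a fitted effect of over 55% in size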
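Compounds were tested in concentration-response format on HT-1080-NT cells for 48 hours at 37 degrees C. Cell viability came from CellTiter-Glo luminescence; curves were classified by r2, response magnitude and activity.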
DT40 TDP1 no CPT: qHTS for Inhibitors of human tyrosyl-DNA phosphodiesterase 1 (TDP1): qHTS in cells in absence of CPT; DT40 Tdp1-/- hTDP1 cells, no CPT, ATP luminescence, 48 h; Potency, µM (doses to about 46.2 µM), hits mostly inhibitors; 15% of 420,000 active; AID 686978, 2013; also: nearly all actives have a fitted effect of over 55% in size
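Stably hTDP1-transfected Tdp1-null chicken DT40 cells were treated with library compounds minus camptothecin and grown for at least 48 hr at 37 °C, after which cellular ATP was quantified by luminescence.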
TDP1 cell CPT: qHTS for Inhibitors of human tyrosyl-DNA phosphodiesterase 1 (TDP1): qHTS in cells in presence of CPT. chicken DT40 Tdp1-/-;hTDP1 cells + 20 nM CPT, ATP luminescence, 48 h. Potency, µM (series often up to 46.2 µM), actives largely listed as inhibitors. 12% of 420,000 active; also: nearly all actives have a fitted effect of over 55% in size
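Cell growth measured by CellTiter-Glo luminescence after a minimum 48 h, 37 C compound exposure with 20 nM CPT in Tdp1-knockout DT40 cells stably expressing hTDP1, seeded 400/well; qHTS titration format.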
HT1080 IDH1KD tx: qHTS for induction of synthetic lethality in tumor cells producing 2HG: qHTS for the HT-1080-IDH1KD cell line; HT-1080 IDH1 knockdown viability, ATP luminescence, 48 h; AID 686971, 2013; Potency, µM (series often up to 46.1 µM), hits mostly cytotoxic; 2% of 360,000 active
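Luminescent ATP read-out (CellTiter-Glo, 10 min at room temperature) after 48 h compound exposure at 37 °C gave viability of IDH1-knockdown HT-1080 cells. Activity was normalised to DMSO and cell-free wells, then fitted as concentration-response curves.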
A number is an active result. Unless noted, calls follow the shape of the dose curve; as a rule, active = well fitted curve in the direction sought with a large enough effect; inconclusive = small, poorly fitted or top-dose-only effect, or another doubt; inactive = no such curve, though single readings can be large; an effect the other way counts as inactive or inconclusive.

CN(C)CC(CCCCC(CN(C)C)C(=O)c1ccccc1)C(=O)c1ccccc1 (centres undefined) was read as ELG1 DNA repair inconclusive, IL-1B inflam inh -72.1, HT1080NT lethal inconclusive, DT40 TDP1 no CPT 5.8µM, TDP1 cell CPT 5.8µM and HT1080 IDH1KD tx inconclusive.
O=C(NCc1ccccn1)c1nn(-c2ccccc2Cl)nc1CO was read as DT40 TDP1 no CPT inactive and TDP1 cell CPT inactive.
`CCOc1ccc2nc(NCCO)[nH]c2c1` gave ELG1 DNA repair inactive, IL-1B inflam inh inactive, HT1080NT lethal inactive, DT40 TDP1 no CPT inactive, TDP1 cell CPT inactive and HT1080 IDH1KD tx inactive.
For COc1cccc2sc(Nc3nc4ccc(NC(C)=O)cc4s3)nc12 the results were ELG1 DNA repair inconclusive, IL-1B inflam inh inactive, HT1080NT lethal inconclusive, DT40 TDP1 no CPT inconclusive, TDP1 cell CPT inconclusive and HT1080 IDH1KD tx inconclusive.
For Cc1cc(C)cc(NC(=O)CN2CCN(CCN=CC3=C(O)CC(c4ccc(Cl)cc4)CC3=O)CC2)c1 (centres undefined) the results were ELG1 DNA repair inactive, IL-1B inflam inh inactive, HT1080NT lethal inactive, DT40 TDP1 no CPT inactive, TDP1 cell CPT inactive and HT1080 IDH1KD tx inactive.
Screening CCc1cccc(NS(=O)(=O)c2csc(C(N)=O)c2)c1 returned ELG1 DNA repair inactive, IL-1B inflam inh inactive, HT1080NT lethal inactive, DT40 TDP1 no CPT 15µM, TDP1 cell CPT inactive and HT1080 IDH1KD tx inactive.
For N#CC(C#N)=NNc1ccc(S(=O)(=O)N2CCCCC2)cc1 the results were ELG1 DNA repair inconclusive, IL-1B inflam inh inactive, HT1080NT lethal inactive, DT40 TDP1 no CPT 16µM, TDP1 cell CPT inconclusive and HT1080 IDH1KD tx inactive.
Screening COC(=O)[C@@]12C[C@@H](CC(=O)NCCC(C)C)C(=O)N(Cc3cccc4ccccc34)C1=CCC(C)(C)C2 returned IL-1B inflam inh inactive, HT1080NT lethal inconclusive, DT40 TDP1 no CPT 20.6µM, TDP1 cell CPT inconclusive and HT1080 IDH1KD tx inconclusive.
For Cc1ccc(S(=O)(=O)NCc2cccnc2)cc1C(=O)NC1CCCCC1 the results were ELG1 DNA repair inactive, IL-1B inflam inh inactive, HT1080NT lethal inactive, DT40 TDP1 no CPT inactive, TDP1 cell CPT inactive and HT1080 IDH1KD tx inactive.
`CCOC(=O)c1c(C)n(CCOc2ccccc2)c2ccc(O)cc12` gave ELG1 DNA repair inactive, IL-1B inflam inh inactive, HT1080NT lethal inactive, DT40 TDP1 no CPT inactive, TDP1 cell CPT inactive and HT1080 IDH1KD tx inactive.
Cc1nn2c(N)c(C#N)cnc2c1-c1ccccc1 was read as ELG1 DNA repair inconclusive, IL-1B inflam inh inactive, HT1080NT lethal inactive, DT40 TDP1 no CPT inconclusive, TDP1 cell CPT inconclusive and HT1080 IDH1KD tx inactive.
Screening CC1CCCN(CCCNC(=O)c2ccc3c(c2)N(Cc2ccc(F)cc2)C(=O)c2ccccc2S3=O)C1 (centres undefined) returned ELG1 DNA repair inactive, IL-1B inflam inh -58, HT1080NT lethal inconclusive, DT40 TDP1 no CPT inconclusive, TDP1 cell CPT 16µM and HT1080 IDH1KD tx inconclusive.
Screening N#Cc1cccc(NC(=O)N2CC[C@@]3(CCCN(C(=O)c4ccncc4)C3)C2)c1 returned DT40 TDP1 no CPT inactive and TDP1 cell CPT inactive.
CC(=O)N1c2ccc(S(=O)(=O)N3CCC(C(=O)N4CCN(c5ccc(Cl)cc5)CC4)CC3)cc2CC1C (centres undefined) was read as ELG1 DNA repair inactive, IL-1B inflam inh inconclusive, HT1080NT lethal inactive, DT40 TDP1 no CPT 5.2µM, TDP1 cell CPT 16µM and HT1080 IDH1KD tx inactive.
Screening Cn1cnc([N+](=O)[O-])c1NCc1ccccc1 returned ELG1 DNA repair inactive, IL-1B inflam inh inactive, HT1080NT lethal inactive, DT40 TDP1 no CPT inactive, TDP1 cell CPT inactive and HT1080 IDH1KD tx inactive.
`Cc1ccc(-c2oc3ccccc3c(=O)c2O)cc1` gave ELG1 DNA repair inconclusive, IL-1B inflam inh inactive, HT1080NT lethal inconclusive, DT40 TDP1 no CPT 16µM, TDP1 cell CPT 26µM and HT1080 IDH1KD tx inactive.
For COc1ccccc1-c1csc(NC(=O)c2ccc(N3C(=O)CCC3=O)cc2)n1 the results were ELG1 DNA repair inconclusive, IL-1B inflam inh inactive, HT1080NT lethal inactive, DT40 TDP1 no CPT inconclusive, TDP1 cell CPT inconclusive and HT1080 IDH1KD tx inactive.
For COC(=O)c1cc(NC(=O)c2ccc3c(c2)NC(=O)c2ccccc2S3)cc(C(=O)OC)c1 the results were DT40 TDP1 no CPT 6.51µM and TDP1 cell CPT 4.61µM.
`CC(NC(=O)c1ccccc1F)c1nnc(SCC(=O)Nc2nnc(C3CC3)s2)n1C` (centres undefined) gave ELG1 DNA repair inactive, IL-1B inflam inh inactive, HT1080NT lethal inactive, DT40 TDP1 no CPT inactive, TDP1 cell CPT inactive and HT1080 IDH1KD tx inactive.
COc1cccc2sc(Nc3nnc(-c4ccccc4Cl)o3)nc12 was read as ELG1 DNA repair inconclusive, IL-1B inflam inh inactive, HT1080NT lethal inconclusive, DT40 TDP1 no CPT 1.46µM, TDP1 cell CPT 1.64µM and HT1080 IDH1KD tx inconclusive.
Screening CCCOc1ccc(CSc2nnc(CCC)n2N)cc1 returned ELG1 DNA repair inactive, IL-1B inflam inh inactive, HT1080NT lethal inactive, DT40 TDP1 no CPT inactive, TDP1 cell CPT inactive and HT1080 IDH1KD tx inactive.
`COc1ccccc1-c1cnc(C(O)c2ccc(SC)cc2)[nH]1` (centres undefined) gave IL-1B inflam inh inactive, HT1080NT lethal inactive, DT40 TDP1 no CPT inconclusive, TDP1 cell CPT 29.1µM and HT1080 IDH1KD tx inactive.
Screening c1ccc(N2CCN(c3nc4cc5c(cc4s3)OCO5)CC2)cc1 returned ELG1 DNA repair inconclusive, IL-1B inflam inh inactive, HT1080NT lethal inactive, DT40 TDP1 no CPT inactive, TDP1 cell CPT inactive and HT1080 IDH1KD tx inactive.
`Cc1ccc(-n2cc(CN(C)CCc3cn[nH]c3)c(-c3cccc(C)c3)n2)cc1` gave ELG1 DNA repair inactive, IL-1B inflam inh inactive, HT1080NT lethal inactive, DT40 TDP1 no CPT inactive, TDP1 cell CPT inactive and HT1080 IDH1KD tx inactive.
Screening COc1ccc(CNC(=O)CCS(=O)(=O)c2cc3c(cc2Cl)NC(=O)CO3)cc1 returned ELG1 DNA repair inactive, IL-1B inflam inh inactive, HT1080NT lethal inactive, DT40 TDP1 no CPT inactive, TDP1 cell CPT inactive and HT1080 IDH1KD tx inactive.
For O=C(Nc1nc(-c2ccccn2)cs1)c1cc2ccccc2o1 the results were ELG1 DNA repair inconclusive, IL-1B inflam inh inactive, HT1080NT lethal inactive, DT40 TDP1 no CPT 7.3µM, TDP1 cell CPT inconclusive and HT1080 IDH1KD tx inconclusive.
Screening CCN(c1ccccc1)S(=O)(=O)c1ccc(Cl)c(NC(=O)COC(=O)c2cccc(OC)c2O)c1 returned ELG1 DNA repair inactive, IL-1B inflam inh inactive, HT1080NT lethal inactive, DT40 TDP1 no CPT 18.4µM, TDP1 cell CPT inconclusive and HT1080 IDH1KD tx inactive.
For CC(O)(c1ccc(F)c(F)c1)c1nc(-c2cnc3ccccc3c2)cs1 (centres undefined) the results were IL-1B inflam inh inactive, HT1080NT lethal inconclusive, DT40 TDP1 no CPT 15µM, TDP1 cell CPT 16µM and HT1080 IDH1KD tx inconclusive.
`OC1C2COC(O2)[C@H](O)C1O` (some centres undefined) gave DT40 TDP1 no CPT inactive and TDP1 cell CPT inactive.
